Screening data (PubChem BioAssay)
SMN2 splice up: increases expression of the SMN2 splice variant; HEK293 SMN2-luciferase splicing reporter, luminescence, 30-36 h; 210,000 compounds, 2.8% hits; Potency, µM (doses to about 46.1 µM), for the others: top-dose activity change, positive = activation, most hits filed as activators; AID 1458; also: % of control where 0% means no effect; nearly all actives have a fitted effect of over 55% in size
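qHTS luciferase splicing reporter: luminescence rises when SMN2 exon 7 is included in transfected HEK293 cells. Compound exposure lasted 30-36 h at 37C, with 4.5 mM final sodium butyrate as control, followed by a ONE-Glo read.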
ELG1 genotox: genotoxicity induction in ELG1-luciferase HEK293T cells; HEK293T ELG1-luciferase reporter, luminescence, 16 h; Potency, µM (highest dose often 46 µM), inactives show top-dose activity change, positive = activation, actives largely listed as activators; 330,000 compounds, 1.3% hits; AID 504466; also: % of control where 0% means no effect; nearly all actives have a fitted effect of over 60% in size
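HEK293T cells expressing luciferase-tagged ELG1 were treated with compound or DMSO for 16 hr at 37°C. Luciferase activity was then read after 30 min with ONE-Glo at room temperature; rising signal flags genetic stress.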
FLuc counter: counter-screen for miR-21 project: firefly luciferase inhibitors or activators; P08659; purified FLuc, Km substrates, luminescence inhibition; Potency, µM (series often up to 57.5 µM), for inactives: top-dose activity change, negative = inhibition, hits mostly inhibitors; 360,000 compounds, 6.9% hits; AID 588342;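 also: plate controls were vehicle for no effect and reference inhibitor for full effect; nearly all actives have a fitted effect of over 55% in size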
Target sequence (P08659 whole entry, looked up): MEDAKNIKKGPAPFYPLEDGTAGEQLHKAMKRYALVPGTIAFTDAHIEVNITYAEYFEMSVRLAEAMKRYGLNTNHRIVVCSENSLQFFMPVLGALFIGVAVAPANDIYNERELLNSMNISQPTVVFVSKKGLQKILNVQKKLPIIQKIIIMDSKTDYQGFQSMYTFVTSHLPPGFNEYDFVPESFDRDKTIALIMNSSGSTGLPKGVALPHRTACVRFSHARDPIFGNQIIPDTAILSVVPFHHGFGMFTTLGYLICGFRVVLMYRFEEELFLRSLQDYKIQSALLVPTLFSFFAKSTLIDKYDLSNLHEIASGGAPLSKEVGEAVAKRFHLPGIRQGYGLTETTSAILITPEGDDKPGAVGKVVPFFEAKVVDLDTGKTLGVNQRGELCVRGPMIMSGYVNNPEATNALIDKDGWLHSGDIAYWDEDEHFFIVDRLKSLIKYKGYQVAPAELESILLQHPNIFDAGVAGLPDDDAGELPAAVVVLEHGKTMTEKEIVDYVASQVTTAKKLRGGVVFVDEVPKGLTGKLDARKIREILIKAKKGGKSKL
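Biochemical qHTS of compounds, final roughly 60 µM downward over six points, against 10 nM purified firefly luciferase using Km concentrations of substrates (10 uM D-luciferin, 10 uM ATP) in Tris acetate pH 7.5 buffer; luminescence output.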
NPC1 prom act: activators of NPC1 promoter. 320,000 compounds, 2.4% hits. Potency, µM (series often up to 9.22 µM), inactives show at the highest dose activation, hits mostly activators. AID 485313. Huh7 NPC1 promoter luciferase reporter, 24 h; also: % of control where 0% means no effect; nearly all actives have a fitted effect of over 60% in size
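Compounds in DMSO were transferred onto Huh7 NPC1-luciferase reporter cells pre-incubated 2 h; after 24 h at 37 °C, Amplite reagent was dispensed and luminescence recorded 10 min later.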
Rab9 prom act: activators of Rab9 promoter. Huh7 Rab9 promoter-luciferase reporter, luminescence, 24 h. Potency, µM (series often up to 9.22 µM), without a hit: at the top dose activation, negative = inhibition, usual class: activators. 320,000 compounds, 2.8% hits. AID 485297; also: % of control where 0% means no effect; nearly all actives have a fitted effect of over 60% in size
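Cells were plated at 1500 per well in reduced-serum medium with 10% FBS and left 2 h. Compound in DMSO was then added for 24 h at 37 °C. Reporter signal was read by luminescence after 10 min with luciferase detection reagent.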
Luc counter: blocks Kinase-Glo luciferase, a counter-screen artifact. Potency, µM (highest dose often 38.3 µM), without a hit: at the top dose activity change, negative = inhibition, hits mostly inhibitors. 200,000 compounds, 0.28% hits. Kinase-Glo luciferase, ATP luminescence, 8 min. Q27757; also: % is scaled to controls: 0 for no effect and ±100 for the full control effect; nearly all actives have a fitted effect of over 60% in size
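Recombinant Kinase-Glo luciferase, 10 uM ATP (linear range), luciferin; imidazole pH 7.2 / KCl / MgCl2 / Tween / BSA buffer; 8 min RT; luminescence.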
Starred values were filed as active, the others as inactive; ? = inconclusive; · = no result given; [ ] = another dose, or the depositor's remark. Only some compounds are listed: those with a hit (about 7.5% of all), similar ones and a draw of the others. Calls follow the shape of the dose curve; as a rule, active = well fitted curve in the direction sought with a large enough effect; inconclusive = small, poorly fitted or top-dose-only effect, or another doubt; inactive = no such curve, though single readings can be large; an effect the other way counts as inactive or inconclusive. Potency is read from the fitted curve at half-maximal effect.

SMILES	SMN2 splice up	ELG1 genotox	FLuc counter	NPC1 prom act	Rab9 prom act	Luc counter
CN(C)S(=O)(=O)c1cccc(C(=O)Nc2ccc3c(c2)CCC3)c1	·	4µM*	1.7µM*	1.3µM*	0.63µM*	·
c1ccc(-c2n[nH]c(-c3ccccn3)n2)nc1	11µM*	6.5µM*	15µM*	3.5µM*	2.8µM*	?
CCOC(=O)SC1=N/C(=C\c2ccc(N(C)C)cc2)C(=O)S1	1%	1%	9.5µM*	-1%	-2%	-5%
COc1ccc(C(=O)/C=C/Nc2ccc(C)cn2)cc1OC	11µM*	?	8.5µM*	2.2µM*	1.6µM*	2%
O=C(Nc1cccc(S(=O)(=O)N2CCOCC2)c1)c1cc2c(s1)CCC2	-27%	-7%	15µM*	9%	7%	0%
O=C(c1cc(-c2ccccc2)nc2ccccc12)N1CCCc2ccccc21	-12%[1.84 µM]	-3%	17µM*	-1%	11%	-1%
Cc1ccc(OCC(=O)NC2=NCCS2)cc1	-17%	4%	11µM*	24%	20%	-7%
N#C/C(=C\c1cccnc1)c1nc2c(s1)CCCC2	13µM*	16µM*	12µM*	3.5µM*	4µM*	1%
Cc1nc2ccc(NC(=O)Cc3ccc4c(c3)OCCO4)cc2s1	3%	-1%	?	0%	-2%	2%
COC(c1ccccc1)c1nnc(CCC(=O)N(C)Cc2cccc(-n3cccn3)c2)o1 (stereo not given)	·	?	15µM*	4%	?	-3%
O=C(c1ccccc1)c1nnc(-c2ccccc2F)o1	26%	16µM*	0.54µM*	16%	24%	?
COc1ccccc1C(=O)Nc1ccc(N2CCN(S(C)(=O)=O)CC2)cc1	?	9.2µM*	?	25%	?	-11%
O=C(COc1ccccc1F)Nc1cc(S(=O)(=O)Nc2cccc(Cl)c2)ccc1O	·	1%	-2%	1%	?	·
Cc1cc(C)n2nc(-c3ccc(Cl)cc3)nc2n1	16µM*	·	15µM*	·	·	·
COc1cccc(NC(=O)CN(C)S(=O)(=O)/C=C/c2ccccc2)c1	·	3%	0%	-7%	-11%	·
CC(C)(C)c1ccc(C(=O)Cn2nc(C(=O)O)c3ccccc3c2=O)cc1	·	-8%	9.5µM*	-8%	0%	·
COc1ccc(C2Nc3ccccc3C(=O)N2c2ccc(C)cc2)cc1COc1ccccn1 (stereo not given)	11µM*	?	?	3.2µM*	3.2µM*	4%
CCNC(=O)CN(CCc1ccccc1)S(=O)(=O)c1ccc(OC)cc1	-17%	-1%	-1%	1%	3%	-2%
CC(C)c1ccc(NC2CCCN(C(=O)CCc3cn[nH]c3)C2)cc1 (stereo not given)	·	-5%	5%	-3%	0%	·
CNC(=O)COc1ccc(Nc2nnc(-c3ccc(C)c(S(=O)(=O)NC(C)(C)C)c3)c3ccccc23)cc1	-33%	·	15µM*	·	·	·
CCOC(=O)CC1C(=O)NCCN1S(=O)(=O)c1cccc(C(F)(F)F)c1 (stereo not given)	·	-6%	1%	-4%	-2%	·
CCOC(=O)/C(=N\Nc1ccccc1)S(=O)(=O)c1ccccc1	-6%	1%	-8%	8%	9%	-4%
CC(C)Oc1ccc2c(=O)cc(-c3ccccc3)oc2c1	6.3µM*	·	·	·	·	-6%
O=C(Nc1ccc(Cl)c(Cl)c1)c1ccncc1	18%	7%	?	26%	22%	-4%
c1cncc(-c2nc(-c3cccs3)cs2)c1	-4%	14%	27µM*	29%	19%	0%
SMILES	SMN2 splice up	ELG1 genotox	FLuc counter	NPC1 prom act	Rab9 prom act	Luc counter
COc1cccc(CN2CC(C(=O)NCc3cnn(C)c3)CCC2=O)c1 (stereo not given)	·	2%	0%	-5%	7%	·
CCCn1cc(S(=O)(=O)c2cc(C)ccc2C)c(=O)c2cc(F)c(N3CCCCCC3)cc21	·	·	-5%	·	·	·
COc1ccccc1NC(=O)Nc1nc(CC(=O)Nc2ccc(F)cc2)cs1	·	-4%	-10%	-4%	-3%	·
O=C(O)c1ccc(N/C(=N\S(=O)(=O)c2ccc(Cl)cc2)c2ccccc2)cc1	·	2%	-18%	-3%	-1%	·
COc1ccc(C(=O)Nc2cccc3ccccc23)cc1	·	13%	19µM*	?	?	·
COc1ccc(OC)c(NC(=O)c2cnc(N3CCCCC3)c3ccccc23)c1	·	·	-4%	·	·	·
CCNC(=O)NC(=O)COC(=O)CCCSc1nc2ccccc2s1	1%	3%	19µM*	-7%	-8%	-2%
COc1ccc(/C=C2\Cc3ccccc3C2=O)cc1OC	·	16µM*	3.4µM*	12%	-2%	·
O=C1CCCCCN1Cc1nnc(SCc2nc3ccccc3s2)n1-c1ccccn1	-32%	?	7.6µM*	18%	?	-3%
COc1ccc(CNC(=O)Cc2csc3nc(-c4ccc(C)cc4)cn23)cc1	·	·	17µM*	·	·	·
S=c1nc(Cc2ccccc2)[nH]c2ccccc12	·	8%	-1%	0%	-2%	·
CCOc1ccc(CCNC(=O)Cn2ncn3nc(-c4ccc(OC)cc4)cc3c2=O)cc1OCC	·	6%[9.26 µM]	-9%	-1%	7%	·
Cc1ccnc(SCC(=O)N2CCc3ccccc32)n1	·	?	?	3.2µM*	2.8µM*	·
CCc1cc2cc(C(=O)Nc3ccc(F)cc3)sc2s1	36%	13%	?	?	2.5µM*	-4%
COc1ccccc1N1CCN(CCC(=O)Nc2cccc(Cl)c2)CC1	·	-10%	4%	-5%	-5%	·
COc1ccc(OC)c(NC(=O)c2ccc3nc(C(C)C)oc3c2)c1	·	·	-2%	·	·	·
CCCc1cnc2c(c1SCC(=O)Nc1ccc([N+](=O)[O-])cc1)c(=O)n(C)c(=O)n2C	·	·	-5%	·	·	·
CCOC(=O)c1cccc(NC(=O)CCc2nnc3ccc(N4CCCCC4)nn23)c1	·	0%	2%	-2%	-3%	·
O=C(NC(=S)Nc1ccccc1Br)C1CCCC1	·	?	19µM*	?	15%	·
CCOP(=O)(OCC)/C(=N/OC(=O)c1ccc(Cl)cc1Cl)C(N)=O	·	1%	-18%	-11%	-4%	·
Cc1n(N)c2ccccc2[n+]1CC(=O)c1ccccc1	-12%	-7%	2%	-4%	-2%	-5%
Cc1ccc(NC(=O)NC2CCCCCCC2)cc1	·	?	7.6µM*	1.3µM*	2.2µM*	·
CC1CC(C)CN(C(=O)c2ccc(-c3ccc([N+](=O)[O-])cc3)o2)C1 (stereo not given)	·	1%	2%	22%	?	·
CCc1ccc(N2CC(C(=O)OCc3nc4ccsc4c(=O)[nH]3)CC2=O)cc1 (stereo not given)	·	4%	2%	-1%	-7%	·
